Hits are enriched below; roughly 6.9% of the tested compounds scored in any of these assays.
MCF10A rereplic: inducers of DNA re-replication in MCF 10A breast cells; 350,000 tested, 2.9% active; MCF 10A DNA re-replication, Hoechst nuclear intensity, 48 h; Potency, µM (top dose mostly 46.1 µM), for inactives: top-dose activity, positive = re-replication, usual class: activators; also: potency is read from the fitted curve at half-maximal effect; % of control where 0% means no effect; nearly all actives have a fitted effect of over 50% in size
KB-3-1 cytotox: KB-3-1 parental cell cytotoxicity; AID 1347075; Potency, µM (series often up to 46.1 µM), hits mostly cytotoxic; KB-3-1 viability, CellTiter-Glo ATP luminescence, 72 h; 400,000 tested, 1.4% active; also: potency is read from the fitted curve at half-maximal effect; % is scaled to controls: 0 for no effect and ±100 for the full control effect; nearly all actives have a fitted effect of over 60% in size
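Screening of KB-3-1 cells (DMEM, 10% FBS, phenol-red free) ran from lowest to highest compound concentration; after 72 h at 37 °C viability was read luminescently and curves fitted.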
KB-V1 cytotox: KB-V1 MDR subline cytotoxicity | KB-V1 MDR cells viability, CellTiter-Glo, 72 h | Potency, µM (titrated, usually from 46.1 µM), hits mostly cytotoxic | 400,000 tested, 3.4% active; also: potency is read from the fitted curve at half-maximal effect; % is scaled to controls: 0 for no effect and ±100 for the full control effect; nearly all actives have a fitted effect of over 60% in size
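Luminescent ATP read-out (CellTiter-Glo, 10 min) measures survival of drug-selected KB-V1 MDR cells after 72 h, 37 degrees C compound exposure. Medium: phenol-red-free DMEM, 10% FBS. Values from fitted concentration-response curves.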
ASM inhibitor: blocks human secretory acid sphingomyelinase; 340,000 tested, 0.006% active; placental ASM, HMU-PC fluorogenic substrate, 60 min; Potency, µM (doses to about 57.5 µM), for inactives: top-dose activity change, negative = inhibition, most hits filed as inhibitors; AID 504937; also: potency is read from the fitted curve at half-maximal effect
Target sequence (P17405 47-631 limits assumed): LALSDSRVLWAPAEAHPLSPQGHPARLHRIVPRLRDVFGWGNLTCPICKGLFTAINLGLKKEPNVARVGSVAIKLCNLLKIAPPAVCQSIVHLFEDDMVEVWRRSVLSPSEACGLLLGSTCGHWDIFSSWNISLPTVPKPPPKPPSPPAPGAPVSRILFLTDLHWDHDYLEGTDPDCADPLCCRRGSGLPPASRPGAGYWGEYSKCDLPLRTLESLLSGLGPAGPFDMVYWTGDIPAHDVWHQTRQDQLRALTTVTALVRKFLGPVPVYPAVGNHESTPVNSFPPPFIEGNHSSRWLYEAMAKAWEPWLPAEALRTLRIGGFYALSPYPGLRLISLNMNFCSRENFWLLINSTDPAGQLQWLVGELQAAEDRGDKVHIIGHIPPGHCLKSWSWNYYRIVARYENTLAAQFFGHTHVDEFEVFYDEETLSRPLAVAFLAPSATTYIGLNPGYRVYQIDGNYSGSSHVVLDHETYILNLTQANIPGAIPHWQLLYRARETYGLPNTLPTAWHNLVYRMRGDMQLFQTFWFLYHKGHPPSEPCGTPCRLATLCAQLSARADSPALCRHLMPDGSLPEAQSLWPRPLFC
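qHTS format. ASM enzyme prepared from human placenta hydrolyses the fluorogenic substrate HMU-PC0 (9 uM final) over 60 min at 37 °C after a 10 min compound preincubation.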
SW480 rereplic: DNA re-replication induction in SW480 cells; SW480 DNA re-replication, Hoechst DNA content imaging, 48 h; 340,000 tested, 1.8% active; Potency, µM (top dose mostly 46.1 µM), inactives show at the highest dose re-replication activation, hits mostly activators; AID 624297; also: potency is read from the fitted curve at half-maximal effect; % of control where 0% means no effect; nearly all actives have a fitted effect of over 55% in size
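Cells (250 per well) received 23 nL compound or DMSO by pin tool and were kept 48 hr at 37 C, 5% CO2. Nuclei were then stained with Hoechst for 40 min and scanned for DNA content.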
Giardia killer: Giardia lamblia killing | Giardia lamblia trophozoite viability | activity change, % at 7.66 µM, hits read low | 340,000 tested, 0.15% active; in the data active = activity change below about -80%; inconclusive = between about -30% and that limit;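 also: parasites exposed to compound for two days anaerobically before the ATP read; % is scaled to controls: 0 for no effect and ±100 for the full control effect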
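Viability, read as ATP luminescence: trophozoites at 100 cells/well, compound added, 48 hrs anaerobic at 37 deg C, then 15-30 min room-temperature development before reading.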
* hit, by the source's call; i = inactive; ? = inconclusive; . = no result shown; [ ] = another dose, or the depositor's remark. Unless noted, calls follow the shape of the dose curve; as a rule, active = well fitted curve in the direction sought with a large enough effect; inconclusive = small, poorly fitted or top-dose-only effect, or another doubt; inactive = no such curve, though single readings can be large; an effect the other way counts as inactive or inconclusive.

SMILES | MCF10A rereplic | KB-3-1 cytotox | KB-V1 cytotox | ASM inhibitor | SW480 rereplic | Giardia killer
N=c1n(CCN2CCCCC2)c2ccccc2n1CC(=O)c1cccs1 | ? | ? | i | -5% | 8.2µM* | 15
CCOc1cc(C(=S)N2CCCC2)ccc1O | ? | i | i | 0% | 1% | -15
N#CCCn1cc(C(=O)O)c(-c2cccs2)n1 | 2% | i | i | -2% | -7% | -23
COc1ccc(OC)c(CCNC(=O)CS(=O)(=O)Cc2nc(-c3ccccc3C)oc2C)c1 | 6% | ? | 6.5µM* | -4% | -3% | 5
CCC[C@H]1COCCS(=O)(=O)N1Cc1cccc(F)c1 | . | i | i | . | . | .
CCS(=O)(=O)N1CCc2cc(C(=O)NCc3ccccc3Cl)ccc21 | . | i | i | . | . | .
CCOC(=O)Cn1nnnc1C(C(C)C)N(Cc1cccs1)Cc1cc2cc(C)ccc2[nH]c1=O (centres undefined) | ? | ? | 11µM* | -22% | -15% | -3
Cn1c(SCC(=O)c2ccc(F)cc2)nnc1-c1ccccc1Br | . | ? | 23µM* | . | . | .
O=C(c1cccc(Cl)c1)c1nn(-c2ccccc2)c(=O)cc1C(F)(F)F | -6% | ? | 23µM* | 1% | -5% | -5
CC(Sc1nnc(-c2cccs2)n1-c1ccccc1)C(=O)NCc1ccc2c(c1)OCO2 (centres undefined) | -11% | i | 8.2µM* | 3% | 13% | 0
O=C(CCCn1c(=S)[nH]c2ccc(Br)cc2c1=O)NCc1ccccn1 | 0% | i | i | -2% | -22% | 23
CCOc1ccc(NC(=O)CN(c2ccc(C)cc2)S(=O)(=O)c2cccs2)cc1 | . | i | i | . | . | .
COc1ccc(Cn2c(C(=O)O)c(CNCc3cccs3)c3ccc(C)cc32)cc1 | . | ? | i | . | . | .
CC(C)(C)N(NC(=O)Nc1ccc(Cl)c(Cl)c1)C(=O)c1ccccc1 | ? | ? | 23µM* | -15% | -3%[9.22 µM] | 0
Cc1c(C(=O)Nc2ccc3c(c2)OCCO3)sc2nc(-c3ccccc3)cn12 | -1% | ? | 12µM* | -20% | -1% | 0
COc1ccc(C(C)=O)cc1COc1cccnc1[N+](=O)[O-] | ? | i | 15µM* | 2% | ? | ?
COc1ccc2c(c1)NC(C)(C)C=C2C | 27% | i | i | 24% | ? | -10
CCOC(=S)SSC(=S)OCC | -5% | . | . | . | -5% | .
O=C(O)CCc1nnc2cnc3ccccc3n12 | . | i | i | . | . | .
Cc1ccc(/C=C/C(=O)c2ccc(O)cc2)cc1 | ? | ? | ? | -3% | 18µM* | ?
COc1ccc(C2=C(N3CCN(c4cccc(C)c4C)CC3)c3ccccc3C2=O)cc1 | . | i | i | . | . | .
Fc1ccc(Nc2nc3ccccc3n3cnnc23)c(F)c1 | . | i | i | . | . | .
CC(C)N(C(=O)COc1ccc(Br)cc1Cl)C(C)C | 13% | i | 15µM* | 0% | -8% | 11
O=S(=O)(c1ccccc1)c1nnn2c1nc(NCc1ccc(F)cc1)c1sccc12 | . | i | ? | . | . | .
Cc1ccc(OCCNS(=O)(=O)c2ccc(N3CCCC3=O)cc2)cc1 | 3% | i | i | -2% | -4% | -19
SMILES | MCF10A rereplic | KB-3-1 cytotox | KB-V1 cytotox | ASM inhibitor | SW480 rereplic | Giardia killer
COc1cc(NC(=O)CSC2=Nc3ccccc3N=C(c3ccc(F)cc3)C2)cc(OC)c1 | . | i | i | . | . | .
CCOc1ccc(NC(=O)CCN2CCN(c3ccccc3F)CC2)cc1 | ? | ? | ? | 0% | 18µM* | -7
O=[N+]([O-])c1ccc(S(=O)(=O)Nc2nnc(C(F)(F)F)s2)cc1 | ? | i | ? | 12% | ? | -16
Cc1cccc(C)c1Cn1c(C)c(C(=O)NCc2ccc([N+](=O)[O-])cc2)sc1=O | . | ? | 2.6µM* | . | . | .
COc1cc(NC(=O)C(NC(=O)C2CCC(C)CC2)C(C)C)cc(OC)c1OC (centres undefined) | . | i | i | . | . | .
COc1ccc(OC)c(NC(=O)c2nc(SCc3ccccc3F)ncc2Cl)c1 | . | i | i | . | . | .
CCOC(=O)c1c(CSc2ccccc2)oc2ccc(O)cc12 | 18µM* | i | i | -14% | 0% | -4
Fc1cccc2sc(Nc3nc4cc5c(cc4s3)OCCO5)nc12 | 5.2µM* | ? | i | 270% | -6% | -6
O=C1CCCc2[nH]c(=O)c(-c3nc(-c4cccc([N+](=O)[O-])c4)cs3)cc21 | . | i | i | . | . | .
N=c1n(CCN2CCCC2)c2ccccc2n1CC(O)c1ccc(Cl)c(Cl)c1 (centres undefined) | 23µM* | i | i | 2% | ? | 3
CC(C)c1nnc(-c2ccc(Cl)cc2)c(N(C)C)n1 | 2% | i | 21µM* | 3% | -2% | -4
CCc1nnc(NC(=O)CN2CCN(Cc3ccccc3C)CC2)s1 | 1% | i | i | 3% | 4% | -15
O=C(NCC(c1cccnc1)N1CCc2ccccc2C1)C(=O)Nc1ccccc1F (centres undefined) | . | i | i | . | . | .
CCN(CC)S(=O)(=O)c1ccc(C)c(NC(=S)N2CCN(Cc3ccc4c(c3)OCO4)CC2)c1 | ? | 23µM* | ? | -6% | -5% | -14
CN1CCN(C(c2ccccn2)c2cc(Cl)c3cccnc3c2O)CC1 (centres undefined) | 15% | i | i | 4% | ? | 7
O=C(CN(Cc1ccccc1)C(=O)c1cc2c(s1)CCC2)NCc1cccs1 | 14% | ? | 2.9µM* | -3% | 17% | 1
COc1ccc(NC(=O)CN(c2ccc(C)cc2)S(=O)(=O)c2cccc3nonc23)cc1OC | . | i | i | . | . | .
Nc1ccc(-c2nc3ccccc3[nH]2)cc1 | ? | i | i | 2% | -10% | -7
